Bioassay records as filed in PubChem.
This is a sample that favours compounds with a hit; in the whole collection about 1.8% have one here.
KCNH2 3.1 inh = inhibitors of human KCNH2 3.1 potassium channel isoform; 340,000 tested, 0.95% active; AID 720553; U2OS KCNH2 3.1, thallium flux FluxOr; stronger effect = lower value; activity change, % (tested at about 1.8 µM);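 active means maximum activity change below -70%; inconclusive means maximum activity change from -70% to -50%; inactive means maximum activity change above -50%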;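 further: thallium influx rate constant from kinetic fluorescence after stimulation buffer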
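Steps: virus added to U2OS suspension (4 h, RT, dark); medium with 10% FBS added, cells plated, 37 C overnight; FluxOr/Red40 loading buffer 45 min RT; stimulation buffer, 2 min kinetic read; rate constant normalized.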
hERG WT inh = blocks the wildtype human KCNH2 potassium channel | Q12809 | U2OS, BacMam KCNH2, thallium flux FluxOr; stronger effect = lower value | activity change, % at 1.84 µM | 340,000 tested, 0.37% active | AID 720551;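 active means maximum activity change below -70%; inconclusive means maximum activity change between -70% and -50%; inactive means maximum activity change above -50%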
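U2OS cells transduced with wild-type KCNH2 virus are loaded with FluxOr dye for 45 min, and thallium flux is measured in kinetic reads before and after stimulation buffer. Rate constants are normalized to DMSO controls.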
A-T KAP1 phos = candidate therapy for ataxia-telangiectasia. F2112 A-T fibroblasts, KAP-1 phosphorylation AlphaLISA; neocarzinostatin DNA damage 30 min before lysis. Potency, µM (doses to about 57.5 µM), most hits filed as activators. 320,000 tested, 0.19% active. AID 485349; further: nearly all actives have a fitted effect of over 45% in size
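hTERT-immortalized A-T patient fibroblasts (F2112), 500 cells/well in OPTI-MEM, 1% FBS, got compounds for 60 min, then NCS for 30 min at 37C. Lysates were then assayed for phospho-KAP-1 by AlphaLISA (anti-pKAP1 donor, anti-KAP1 acceptor beads), 6 hr at 25C.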
12-LOX inh = ALOX12 (human) lipoxygenase inhibition; P18054; purified 12hLO, xylenol orange hydroperoxide absorbance; Potency, µM (highest dose often 108 µM), actives largely listed as inhibitors; 580,000 tested, 1.1% active; AID 1671190
Target sequence (P18054 whole entry, looked up): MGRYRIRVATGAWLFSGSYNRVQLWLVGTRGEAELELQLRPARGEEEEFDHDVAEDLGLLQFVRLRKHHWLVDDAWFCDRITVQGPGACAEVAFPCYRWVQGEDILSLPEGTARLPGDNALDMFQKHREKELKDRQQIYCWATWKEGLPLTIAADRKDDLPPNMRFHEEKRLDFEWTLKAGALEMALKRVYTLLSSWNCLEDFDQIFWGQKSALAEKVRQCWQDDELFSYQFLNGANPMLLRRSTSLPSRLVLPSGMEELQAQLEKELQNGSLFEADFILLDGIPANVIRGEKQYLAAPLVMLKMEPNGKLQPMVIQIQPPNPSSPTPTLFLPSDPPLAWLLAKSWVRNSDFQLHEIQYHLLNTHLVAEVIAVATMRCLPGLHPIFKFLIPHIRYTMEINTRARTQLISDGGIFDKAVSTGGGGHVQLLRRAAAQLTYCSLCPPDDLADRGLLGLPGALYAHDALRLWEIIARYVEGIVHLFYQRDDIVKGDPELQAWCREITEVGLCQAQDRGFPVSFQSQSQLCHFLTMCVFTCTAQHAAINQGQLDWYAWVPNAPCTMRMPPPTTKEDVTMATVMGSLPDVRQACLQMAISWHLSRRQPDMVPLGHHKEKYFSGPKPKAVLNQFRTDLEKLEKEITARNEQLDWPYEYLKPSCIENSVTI
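Purified human 12hLO at 150 nM in 25 mM Hepes, 0.01% Triton X-100, pH 7.0, preincubated 15 min at room temperature with compound. Reaction started with 40 uM arachidonic acid, 30 min at room temperature. Hydroperoxide measured by Fe-xylenol orange, 573/405 nm absorbance ratio.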
Hits are given with their value; 0 = inactive; ? = inconclusive; - = not tested or not shown; [ ] = another dose, or the depositor's remark. Unless noted, the call rests on the fitted dose curve; in most records, active means well fitted curve in the direction sought with a large enough effect; inconclusive means small, poorly fitted or top-dose-only effect, or another doubt; inactive means no such curve, though single readings can be large; an effect the other way counts as inactive or inconclusive.

SMILES	KCNH2 3.1 inh	hERG WT inh	A-T KAP1 phos	12-LOX inh
CCOc1ccc(S(=O)(=O)N(C(=O)c2ccco2)c2cc3sc(=O)oc3c3ccccc23)cc1	0	0	0	31.6µM
COC(=O)Cc1c[nH]c2cccc(OCC(O)CN(Cc3ccc([N+](=O)[O-])cc3)C(C)(C)C)c12 (centres undefined)	0	0	0	0
CCCn1ncc(CN2CCC(n3nccc3NC(=O)c3ccccc3OC)CC2)c1C	-95	?	0	0
COC(=O)Cn1c(=O)c2c(nc(-n3nc(C)cc3C)n2Cc2cccc(C)c2)n(C)c1=O	-	-	-	0
COc1ccc(/C=C/C(=O)NCC(C)C)cc1	-	-	-	0
Cc1cc(NC(=O)c2cc(-c3ccc(F)cc3)on2)no1	-	-	-	0
COc1cc2c(cc1C(F)(F)F)N(C(=O)Nc1cc(F)cc(-c3cccnc3)c1)CC2	-	-	-	0
CC(C)(C)OC(=O)[C@H](Cc1ccccc1)NC(=O)c1nc[nH]c1C(=O)N[C@@H](Cc1ccccc1)C(=O)OC(C)(C)C	-70	0	0	0
O=C(c1ccc(OC2CCN(Cc3c[nH]c4ccccc34)CC2)cc1)N1CCCCC1	-	-	-	0
c1ccc(-c2n[nH]c3ccccc23)cc1	0	0	0	0
CCc1ccc(-c2cc3c(=O)n(CC(=O)NCCCN4CCC(Cc5ccccc5)CC4)nc(C)n3n2)cc1	-91.3	0	0	0
COC(=O)N1C(=O)[C@@](Cc2ccccc2)(c2ccccc2)N1C(=O)OC	0	0	?	0
CC(C)CCN(C(=O)CNC(=O)c1cccs1)C(C(=O)NC1CCCCC1)c1cccnc1 (centres undefined)	0	0	17.8µM	0
O=C(NCCCc1ccccc1)c1ccc(CS(=O)Cc2ccc(Cl)cc2)o1 (centres undefined)	-85	0	0	0
COc1cccc(CNc2ncc(-c3ccc(Br)cc3)n2C)c1	-	-	-	8.9µM
COc1ccc(N2C(=O)CCS2(=O)=O)cc1S(=O)(=O)N1CCN(c2ccccc2)CC1	-	-	-	0
CC(C)n1c(=O)[nH][nH]c1=S	0	0	0	35µM
COc1ccccc1C(=O)Oc1c(Sc2ccccc2)c(C)nn1-c1ccccc1	-	-	-	0
Cc1nc2ccccc2n1CC(=O)N[C@@H]1COCC[C@@H]1OCC1CC1	-	-	-	0
CO/C=C\C=C/c1nnn(-c2ccc(Cl)cc2)n1	0	0	0	35µM
COc1ccc(C(=O)C(C)C(=O)c2ccc(OC)cc2)cc1	-	-	-	0
COc1ccc(N(CCC#N)C(=O)/C(C#N)=C\c2cccs2)cc1	0	0	3.2µM	0
Clc1ccc(-n2cnnn2)cc1	0	0	0	0
COc1cc(CNc2ccc3c(c2)CCC3)cc(OC)c1O	0	0	0	1.1µM
CN1CCN(c2ccnc(-c3cccnc3)n2)CC1	-	-	-	0
SMILES	KCNH2 3.1 inh	hERG WT inh	A-T KAP1 phos	12-LOX inh
COC(=O)C1=C(C)N(c2ccccc2)C(=S)NC1c1ccccc1C(F)(F)F (centres undefined)	0	-	0	?
COc1ccc(NC(=O)c2sc3nc(C)nc(N4CCN(c5ccccn5)CC4)c3c2C)cc1Cl	-114.3	-77.7	0	0
CSc1ccc(CN2CCN(Cc3ccc([N+](=O)[O-])cc3)CC2)cc1	-110	-112	0	?
Cc1cc(Cl)cc2c(C=O)c(C(C)(C)C)[nH]c12	-	-	-	0
O=c1[nH]nc(-c2ccccc2)c2ccccc12	-113.0	0	?	0
CCCCCNC(=O)Cc1csc2nc(C)c(-c3cc(C)n(-c4cccc(C)c4)n3)c(=O)n12	-	-	-	0
CC(C)(C)NC(=O)NC(=O)CN1CCCc2ccccc21	-88	0	0	0
CCN1C(=NCCCOC(C)C)N[C@@H](c2ccccc2)[C@H](C(=O)OC)[C@H]1C	0	0	0	0
Cc1[nH]c2ccccc2c1CC(=O)O	0	0	0	0
C=CCc1cccc(CNc2nc3ccccc3n2C)c1O	0	0	0	32µM
O=C(CCCN1CCN(c2ccccc2)CC1)c1ccc(F)cc1	0	0	-	0
Cc1cccc2c(N=O)c(O)[nH]c12	0	0	3.16µM	0
Cc1ccc(-n2c(SCC(=O)Nc3ccc4c(c3)OCO4)nnc2-c2cccs2)cc1	?	-153.9	0	?
COc1cccc(C(=O)N2CC(Oc3ccccc3-c3nc(C4CC4)no3)C2)c1	-	-	-	0
CCn1c(=O)c2c(n3c(=S)[nH]nc13)-c1ccccc1CC21CCCCC1	0	0	0	14.1µM
Cc1ccc(CN(C)C(=O)c2cnc3ccccc3n2)c(C)c1	-	-	-	0
Cc1ccc(/C=N/Nc2nncc(-c3ccccc3)n2)o1	0	0	0	0
